Bioassay records deposited in PubChem by National Center for Advancing Translational Sciences (NCATS).
The full list was thinned out, with hits kept by preference.
TbPYK inhibitor: T. brucei pyruvate kinase inhibition; TbPYK enzyme, Kinase-Glo Plus ATP luminescence, 45 min; Potency, µM (doses to about 76.8 µM), without a hit: top-dose activity, negative = inhibition, actives largely listed as inhibitors; hit rate 0.12% among 410,000; further: potency means the concentration at half of the fitted maximal effect; on the % scale 0 is the no-effect control and ±100 the full control effect; nearly all actives have a fitted effect of over 50% in size
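Assay buffer: 50 mM TEA pH 7.2, 100 mM KCl, 10 mM MgCl2, 0.05% BSA, 0.01% Tween-20. Pyruvate kinase from T. brucei plus substrate met compound, then ADP (130 uM final). Luminescence was read post 45 min RT.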
Giardia FBPA inh: Giardia lamblia aldolase inhibition | A8B2U2 | purified Giardia FBPA | Potency, µM (highest dose often 59.6 µM), inactives show at the top dose activity, negative = inhibition, actives largely listed as inhibitors | hit rate 0.71% among 290,000; further: potency means the concentration at half of the fitted maximal effect; on the % scale 0 is the no-effect control and ±100 the full control effect; nearly all actives have a fitted effect of over 55% in size
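40 nM FBPA preincubated 10 min at RT with compound (up to 57.5 uM final), then substrate plus GAPDH/TPI/NAD/arsenate coupling and diaphorase/resazurin added. Fluorescence read after 20 min at RT, 525/598 nm.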
LmPK inh: LmPK (Leishmania mexicana) enzyme inhibition; purified LmPK, Kinase-Glo ATP luminescence, 1 h; Potency, µM (top dose mostly 57.5 µM), inactives show top-dose activity change, negative = inhibition, usual class: inhibitors; hit rate 0.37% among 290,000; AID 1721; further: potency means the concentration at half of the fitted maximal effect; on the % scale 0 is the no-effect control and ±100 the full control effect
Target sequence (Q27686 whole entry, looked up): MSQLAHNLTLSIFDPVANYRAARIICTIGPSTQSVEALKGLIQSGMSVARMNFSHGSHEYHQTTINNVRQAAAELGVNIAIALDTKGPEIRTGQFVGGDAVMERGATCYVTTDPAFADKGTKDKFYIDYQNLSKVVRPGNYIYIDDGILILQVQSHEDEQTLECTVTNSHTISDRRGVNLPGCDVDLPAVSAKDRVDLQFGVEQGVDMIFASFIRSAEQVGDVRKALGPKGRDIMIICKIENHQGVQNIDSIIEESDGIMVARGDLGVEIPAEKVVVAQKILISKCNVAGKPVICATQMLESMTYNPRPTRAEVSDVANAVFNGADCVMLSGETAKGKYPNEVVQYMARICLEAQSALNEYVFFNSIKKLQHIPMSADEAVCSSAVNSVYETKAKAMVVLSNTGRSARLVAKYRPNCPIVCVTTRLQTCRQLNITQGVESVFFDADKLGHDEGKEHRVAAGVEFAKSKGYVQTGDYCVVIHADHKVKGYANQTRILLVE
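In 50 mM imidazole pH 7.2 with 7 mM MgCl2, LmPK (0.1 nM) turned over PEP (0.5 mM) and ADP (0.1 mM) for 1 h at room temperature. Luciferase read-out of ATP.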
Shiga toxin inh: blocks Shiga toxin action in Vero cells; inhibition, % at 38.7 µM; hit rate 9.2% among 290,000; Vero cells, Shiga toxin protein synthesis inhibition reporter; in the data active means inhibition mostly above about 28%, no sharp cut-off; inactive means mostly below about 43%; further: 0% is about no effect
Cycloheximide cs: counter-screen hit for Shiga toxin inhibitors, cycloheximide. cell reporter, cycloheximide protein synthesis inhibition counterscreen. max response, %. hit rate 12% among 300,000. AID 2314; in the data active means max response mostly above about 13%, no sharp cut-off; inactive means mostly below about 14%; further: read at 38.3 µM for the half of the compounds with a filed dose; 0% is about no effect
RE007 growth inh: less growth of the S. pombe RE007 Vpr strain; AID 651644; Potency, µM (highest dose often 92.2 µM), inactives show at the highest dose activity change, negative = less growth, usual class: inhibitors; S. pombe RE007 Vpr strain, BacTiter-Glo ATP luminescence, 24 h; hit rate 0.21% among 360,000; active means well fitted falling curve with a large enough effect; inconclusive means small, poorly fitted or top-dose-only effect; inactive means no such curve, though single readings can be large or run the other way; further: potency means the concentration at half of the fitted maximal effect; on the % scale 0 is the no-effect control and ±100 the full control effect; nearly all actives have a fitted effect of over 50% in size
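Fission yeast strain RE007, carrying one chromosomally integrated HIV-1 vpr copy, was seeded at OD 0.01 in PMG+AL medium with 23 nL pinned compound. After 24 h at 30 °C and 99% humidity, viability was read by BacTiter-Glo luminescence.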
An asterisk follows results filed as active; u = inconclusive; x = not tested or not shown; [ ] = remark or other dose. Unless noted, the call rests on the fitted dose curve; in most records, active means well fitted curve in the direction sought with a large enough effect; inconclusive means small, poorly fitted or top-dose-only effect, or another doubt; inactive means no such curve, though single readings can be large; an effect the other way counts as inactive or inconclusive.

SMILES | TbPYK inhibitor | Giardia FBPA inh | LmPK inh | Shiga toxin inh | Cycloheximide cs | RE007 growth inh
Cc1cc(C(=O)Nc2nc3ccc(Cl)cc3s2)nn1C | -3% | 0% | 5% | 92* | 24* | -14%
N#C/C(C(=O)N1CCCCC1)=C1\Nc2ccccc2S1 | -8% | -24% | -2% | 58* | 37* | u
COc1ccc(C(=O)Nc2ccc(N3CCN(c4ccccc4)CC3)c(C(=O)O)c2)cc1 | 1% | x | x | x | x | x
COc1ccccc1NC(=O)CSc1nnc(-c2nonc2NC(C)=O)n1-c1ccccc1 | -8% | x | x | x | x | x
N/C(Cc1ccc(Cl)cc1Cl)=N\OC(=O)c1ccccc1 | -2% | 0% | 3% | 32* | 19* | u
O=C(NC1CCCC1)c1cc(-c2ccc(Cl)cc2Cl)on1 | 0% | x | -5% | 105* | 44* | 3%
COc1ccc(C(=O)COc2ccccc2C#N)cc1 | 3% | -3% | 3% | 60* | 28* | 15%
COC(=O)c1ccccc1NC(=S)NC(=O)COc1ccccc1Cl | 1% | -2% | -1% | -7 | -3 | -8%
CCSc1ncc(/C=N/Nc2ccc(Cl)cc2)n1C | -1% | -16% | 0% | 112* | 77* | u
OC(COc1ccc2ccccc2c1Cl)CN1CCOCC1 (centres undefined) | -1% | 3% | 6% | 105* | 37* | -8%
Cc1ccccc1CN1c2ccccc2-c2nc(SCC(=O)c3ccccc3)ncc2S1(=O)=O | -1% | x | x | x | x | x
CCOc1ccccc1NC(=O)Cn1c(=O)n(CCCCC(=O)NCCCOC)c(=O)c2ccccc21 | -18% | x | x | x | x | x
COc1ccccc1CCNC(=O)Cc1c(C)c2cc3c(C)coc3cc2oc1=O | -4% | x | x | x | x | x
CC(C)(C)C(=O)NCCc1nc2ccccc2n1CCCCOc1ccc(Cl)cc1 | -12% | x | x | x | x | x
Cc1ccc(N2C(=O)c3n[nH]c(C)c3C2c2ccco2)cc1 (centres undefined) | -14% | -7% | -1% | 73* | 37* | -2%
Cc1ccccc1NC(=O)CC(=O)Nc1ccccc1C | -5% | 0% | 0% | -5 | -2 | -23%
O=C(c1cc2cc(Br)ccc2[nH]1)N1CCc2ccccc21 | -5% | -8% | 5% | 17 | 19* | 7%
CC(C)(C)c1ccc(OCC(=O)O)cc1 | 5% | 6% | 1% | -17 | -3 | 3%
O=C1/C(=C/c2cccs2)SC(=S)N1c1ccccc1 | 0% | 10% | 3% | 36 | -3 | -16%
CCOC(=O)c1c(NC(=O)c2noc3c2CC(C(C)(C)C)CC3)sc2c1CCCC2 (centres undefined) | -6% | x | x | x | x | x
Cc1cccc(C)c1NC(=O)Cn1nnc(C(=O)Nc2c(C)cccc2C)c1N | 4% | x | x | x | x | x
COC(=O)CCc1nc2c(C#N)c(-c3ccc(Cl)cc3)ccn2n1 | 1% | 5% | -7% | -10 | -1 | -1%
CCCCOC(=O)c1ccc(NC(=O)c2cc3c(=O)n4cccc(C)c4nc3n2C)cc1 | 6% | x | x | x | x | x
CN1CCc2c(sc3nc(NN)n(Cc4ccccc4)c(=O)c23)C1 | -4% | -1% | -18% | -3 | 8 | -5%
CCOC(=O)N/N=C/c1c(F)cccc1F | 4% | 0% | -10% | 35* | 25* | x
Cc1ccc(NC(=O)CN(C)S(=O)(=O)c2cccs2)cc1F | -1% | -5% | -4% | 75* | 38* | 2%
O=c1oc2cc(O)ccc2cc1-c1nc2ccccc2o1 | -6% | x | x | x | x | -9%
COc1ccc(/C=N\n2nnc3ccccc32)cc1 | -22% | 0% | -19% | -41 | 28* | -11%
CCCSCCCNC(=O)c1ccc(NC(=O)C2=CSCCO2)cc1 | -3% | x | 0% | 67* | 11 | 0%
